# Screens: PubChem, Broad Institute
# ALR inh – inhibitors of human sulfhydryl oxidase ALR. purified ALR, DTT oxidation, H2O2 HRP-luminol luminescence. hit rate 3.8% among 290,000. inhibition, % (no concentration beside the values). AID 485317;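 active = mean replicate inhibition above about 79%, with every replicate also reaching it, limit read from the data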
# N-glyco inh – N-linked glycosylation inhibition | reporter increase, % at 12.5 µM | hit rate 0.23% among 360,000 | D54 ERlucT glycosylation luciferase reporter, 24 h; percent of 100 nM tunicamycin response;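 active = mean luciferase reporter signal, scaled so untreated is 0 and the glycosylation-blocking control 100, at or above a set limit in every replicate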;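 also: luciferase carries N-glycosylation sites so blocking glycosylation raises the light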
# CDK5 p35 inh – inhibitors of human CDK5/p35 kinase; Recombinant CDK5/p35, ADP-Glo luminescence, 60 min; inhibition, % at 10 µM; hit rate 0.01% among 330,000;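 active = highest replicate inhibition of at least 50% and at least 75% of replicates reaching 50%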
# Target sequence (Q00535 whole entry, looked up): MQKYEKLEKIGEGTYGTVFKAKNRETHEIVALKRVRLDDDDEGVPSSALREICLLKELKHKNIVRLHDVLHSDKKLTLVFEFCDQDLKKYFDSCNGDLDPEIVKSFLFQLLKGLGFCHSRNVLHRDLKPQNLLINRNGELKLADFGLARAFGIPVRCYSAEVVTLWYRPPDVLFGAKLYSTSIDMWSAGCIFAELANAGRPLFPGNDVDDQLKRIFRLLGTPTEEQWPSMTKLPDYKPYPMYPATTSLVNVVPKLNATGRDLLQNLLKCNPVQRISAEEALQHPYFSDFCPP
# Target sequence (Q15078 whole entry, looked up): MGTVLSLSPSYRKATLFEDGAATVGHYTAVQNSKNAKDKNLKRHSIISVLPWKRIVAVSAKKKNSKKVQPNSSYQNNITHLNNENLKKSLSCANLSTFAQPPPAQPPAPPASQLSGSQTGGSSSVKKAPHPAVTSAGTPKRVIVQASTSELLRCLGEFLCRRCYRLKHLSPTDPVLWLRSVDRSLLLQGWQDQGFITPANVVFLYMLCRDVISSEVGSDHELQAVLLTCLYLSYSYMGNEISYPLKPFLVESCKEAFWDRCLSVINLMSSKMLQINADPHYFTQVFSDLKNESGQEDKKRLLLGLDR
# SUMO Mot1 rescue – inhibitors of SUMOylation pathway: yeast Mot1-301 growth rescue; growth rescue, % at 18.8 µM; S. cerevisiae Mot1-301 growth rescue, ATP luminescence, 38.5C; percent above DMSO median, 100 means doubled; AID 2716; hit rate 1% among 320,000;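 active = every valid replicate shows activation above 250% relative to neutral control wells; inactive = the rest, any valid replicate at or below 250%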
# Casp6 inh – blocks human caspase-6 cleavage activity; inhibition, % at 12.5 µM; P55212; hit rate 0.53% among 350,000; purified caspase-6, Z-VEID-R110 cleavage fluorescence;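 active = mean inhibition across replicates at least about 35%, with every replicate also reaching that limit, limit read from the data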
# NSD2 HMT inh – blocks human histone methyltransferase NSD2; O96028; NSD2 peptide methylation, AlphaScreen, 120 min; inhibition, % at 12.5 µM; hit rate 0.54% among 310,000; in the data active = inhibition above about 50%
# Numbers stand for hits; – = inactive; ? = inconclusive; · = no result shown. This is a sample that favours compounds with a hit; in the whole collection about 3.9% have one here.
SMILES,ALR inh,N-glyco inh,CDK5 p35 inh,SUMO Mot1 rescue,Casp6 inh,NSD2 HMT inh
CCOC(=O)CNC(=O)CSc1nnc(C)c(=O)[nH]1,–,–,–,–,–,–
Nc1ccc(Cl)cc1/C(=N/O)c1ccccc1,97,–,–,–,·,–
COc1cccc(NC(=O)CSc2nccn2-c2cccc(OC)c2)c1,98,–,–,–,·,–
CCCS(=O)(=O)NCc1cn2cccc(C)c2n1,–,–,–,–,–,–
Cc1ccc(NC(=O)c2cccc(C(=O)Nc3ccc(C)cc3C(=O)O)c2)c(C(=O)O)c1,98.6,–,–,–,–,–
CN(C)C(=O)c1ccc(-c2ccc([C@H]3[C@H](CO)N4CCCCN(CC5CC5)C[C@@H]34)cc2)cc1,·,·,·,·,–,·
Cc1ccc(-c2nnc(SCC(=O)N3CCCC3)o2)cc1C,99,–,–,–,·,·
O=C1c2nc3cc(-c4ccco4)[nH]n3c(=O)c2CN1Cc1ccccc1,–,–,·,–,71.2,–
O=c1c2c(O)cc(O)cc2oc2c(O)ccc(O[C@H]3O[C@@H](CO)[C@H](O)[C@@H](O)[C@@H]3O)c12,–,–,–,–,–,·
O=S(=O)(NCC[C@@H]1CC[C@@H](NS(=O)(=O)c2ccccc2Cl)[C@@H](CO)O1)c1ccc(F)cc1,·,·,·,·,–,·
COc1cc(C=O)ccc1OCCCCOc1ccccc1[N+](=O)[O-],96,–,–,–,–,–
CCCc1cc(Nc2cccc(OCC)c2)n2ncnc2n1,–,–,–,–,·,–
CNC[C@H]1Oc2ccc(NS(=O)(=O)c3ccc(F)cc3)cc2C(=O)N([C@H](C)CO)C[C@@H]1C,·,·,·,·,–,·
CC1CN(S(=O)(=O)c2cccc(-c3cn4ccccc4n3)c2)CC(C)O1 (configuration not stated),–,–,–,–,–,–
O=C(O)[C@H](Cc1ccccc1)NC(=O)N1CCN(c2ccc(F)cc2)CC1,98.0,–,–,–,–,·
CCCNC(=O)[C@H]1[C@H](CO)[C@H]2Cn3c(ccc(C4=CCCC4)c3=O)[C@@H]1N2Cc1ccncc1,·,·,·,·,–,·
CC(=O)c1ccc(N2CCN(c3ccccc3O)CC2)c([N+](=O)[O-])c1,99,–,–,–,–,–
Cc1noc(C)c1S(=O)(=O)Nc1ccc2c(c1)C(=O)N([C@@H](C)CO)C[C@H](C)[C@H](CN(C)C(=O)c1ccncc1)OCCCC[C@@H](C)O2,·,·,·,·,–,·
COc1ccc(NC(=O)N2CC3(C2)CN(C(=O)c2cccnc2)[C@@H](CO)c2[nH]c4cc(OC)ccc4c23)cc1,·,·,·,·,–,·
O=C(CSCc1ccccc1)N1CCN(Cc2ccc3c(c2)OCO3)CC1,–,–,–,–,·,–
Cc1ccccc1CC(=O)N1CCN(C(=O)c2ccco2)CC1,–,–,–,–,–,–
Cc1ccc(CNC(=O)CC(C)S(=O)(=O)c2ccc3c(c2)NC(=O)CO3)cc1 (configuration not stated),–,–,–,–,–,–
CCCC(=O)Nc1ccc2c(c1)OC[C@@H](C)N(Cc1ccc(F)cc1)C[C@@H](C)[C@H](OC)CN(C)C2=O,·,·,·,·,–,·
CCCC#Cc1ccc2c(c1)O[C@@H](CN(C)C(=O)c1ccccn1)[C@@H](C)CN([C@@H](C)CO)S2(=O)=O,·,·,·,·,–,·
Fc1ccc(N2CCN(C(=S)NCC3CCCO3)CC2)cc1 (configuration not stated),98.7,–,–,–,–,–
SMILES,ALR inh,N-glyco inh,CDK5 p35 inh,SUMO Mot1 rescue,Casp6 inh,NSD2 HMT inh
c1ccc(-c2csc(N3CCOCC3)n2)cc1,–,–,–,–,·,–
Cn1cnc(S(=O)(=O)N[C@H]2CC[C@@H](CC(=O)NCC3CC3)O[C@H]2CO)c1,·,·,·,·,–,·
C[C@@H]1CN([C@H](C)CO)C(=O)c2cccc(NC(=O)NC3CCCCC3)c2O[C@@H]1CN(C)CC1CC1,·,·,·,·,–,·
Cc1ccc(S(=O)(=O)Oc2ccc(/C=C(/NC(=O)c3ccccc3)C(=O)O)cc2)cc1,–,–,–,699.6,–,–
O=S(=O)(c1ccc(Br)cc1)N1CCN=C1SCc1cccnc1,?,–,–,–,–,–
Cc1ccc2c(c1)N(C)/C(=C/c1cccc[n+]1C)S2,97,–,–,–,–,·
Cc1ccc(C(=O)NCCSc2snnc2C)cc1,93.9,–,–,–,·,–
CC(/C=C1\N=C(SCc2ccccc2Cl)SC1=O)=C\c1ccccc1,98.8,–,–,–,·,–
COCCNc1c2c(nc3c(-c4ccccc4)c(C)nn13)CCC2,·,–,–,–,–,–
COc1ccccc1CNc1ccc(CNc2ncn[nH]2)cc1,87.2,–,–,·,–,–
CCOC(=O)CSc1nnc(-c2ccc(S(=O)(=O)N3CCOCC3)cc2)n1-c1ccccc1,·,–,–,–,·,·
COc1ccc(-c2nc(SC(CC(=O)NCCN3CCOCC3)c3cccs3)n[nH]2)cc1 (configuration not stated),97,–,–,–,–,–
O=C(N[C@@H]1CC[C@H](CC(=O)N2CCCCC2)O[C@@H]1CO)c1ccccn1,·,·,·,·,–,·
Cc1occc1C(=O)N/N=C/C=C/c1ccc(N(C)C)cc1,99,–,–,–,–,–
CO[C@H]1CN(C)C(=O)c2cc(NS(C)(=O)=O)ccc2OC[C@H](C)N(CC2CC2)C[C@H]1C,·,·,·,·,–,·
CCC(=O)N1[C@H](CO)[C@H](c2ccc(-c3ccc(F)cc3)cc2)C12CN(C(C)=O)C2,·,·,·,·,–,·
COCCNC(=O)c1ccc(CSc2nc3ccccc3s2)cc1,99.0,–,–,–,–,–
O=C(O)c1cccc(N2C(=O)C3CC=C(Cl)CC3C2=O)c1 (configuration not stated),–,–,–,–,67,·
N#Cc1c(N2CCCC2)nc(N)c2c(N)nc(N3CCCC3)cc12,–,41,–,–,·,·
N#Cc1c(NC(=O)c2ccco2)sc2c1CCC2,–,–,–,–,48.1,–
O=C(CNC(=O)c1ccc(Br)o1)Nc1cccc(-c2cnc3ccccc3n2)c1,–,25.8,–,–,·,–
CCCS(=O)(=O)N1CCN=C1SCc1cccnc1,99,–,–,–,–,–
COc1ccc(C2(c3ccc(OC)cc3)NC(=O)N(CC(=O)Nc3ccc(N4CCOCC4)cc3)C2=O)cc1,–,–,–,–,51,–
COc1ccc(CNc2ncc(-c3ccccc3)n2C)c(OC)c1OC,–,–,–,–,–,–
O=C(O)c1cccc(N2C(=O)C=CC2=O)c1,·,–,·,·,–,–
SMILES,ALR inh,N-glyco inh,CDK5 p35 inh,SUMO Mot1 rescue,Casp6 inh,NSD2 HMT inh
O=C(NNc1cccc(Cl)n1)Nc1ccccc1,–,–,–,–,·,·
O=C(NC(CC(=O)N1CCN(c2ccccc2O)CC1)c1ccccc1)c1ccccc1Cl (configuration not stated),99,–,–,–,–,–
CN1[C@@H]2c3ccc(-c4ccc(F)cc4)c(=O)n3C[C@@H]2[C@@H](CO)[C@@H]1C(=O)NCCN1CCCCC1,·,·,·,·,–,·
O=C1Nc2cccnc2N(C(=O)CCl)c2ccccc21,–,–,–,–,47,–
CC(=O)Nc1ccc(SCc2csc(C)n2)cc1,99,–,–,–,–,–
C/C(=N/Nc1ccccc1C(=O)O)c1cccs1,94.5,–,–,–,–,–
Cc1cccc(NC(=O)Nc2ccncc2)c1,84.5,–,–,–,–,–
Cc1ccc(S(=O)(=O)NC2=C(N3CCN(Cc4ccccc4)CC3)C(=O)c3ccccc3C2=O)cc1,–,65,–,–,–,–
